NS1 inh – influenza NS1 inhibition | Potency, µM (top dose mostly 46.1 µM), for inactives: top-dose activity, positive = more growth | 0.4% of 270,000 active | AID 2326; note: potency is the fitted concentration of half-maximal effect; actives are rising curves; nearly all actives have a fitted effect of over 50% in size
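A cell-based growth assay was used: compounds that relieve NS1-induced slow growth of budding yeast raise OD600. Assay medium was yeast nitrogen base with ammonium sulphate and -URA supplement, pH 6.0, with 2% galactose.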
Pf growth 48h – inhibits P. falciparum growth in the first generation, 48 h | P. falciparum luciferase growth in erythrocytes, 48 h | Potency, µM (doses to about 28.7 µM), for the others: top-dose activity change, negative = inhibition, hits mostly inhibitors | 5.9% of 310,000 active; active = well fitted inhibition curve with a large enough effect; inconclusive = small, poorly fitted or top-dose-only effect, or another doubt; inactive = no such curve, though single readings can be large or run the other way; note: potency is the fitted concentration of half-maximal effect; % is set by controls: 0 for no effect and ±100 for the full control effect
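Compounds are pin-transferred into medium, infected erythrocytes (2% hematocrit, 0.1% parasitemia final) are added, and plates sit one parasite generation at 37 C in 5% CO2. Detection reagent is then added and luminescence measured.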
Cycloheximide cs – counter-screen hit for Shiga toxin inhibitors, cycloheximide | cell reporter, cycloheximide protein synthesis inhibition counterscreen | max response, % | 12% of 300,000 active | AID 2314; in the data active = max response mostly above about 13%, no sharp cut-off; inactive = mostly below about 14%; note: read at 38.3 µM for the half of the compounds with a filed dose; 0% is about no effect
Shiga toxin inh – Shiga toxin inhibition. Vero cells, Shiga toxin protein synthesis inhibition reporter. inhibition, % at 38.7 µM. 9.2% of 290,000 active; in the data active = inhibition mostly above about 28%, no sharp cut-off; inactive = mostly below about 43%; note: 0% is about no effect
SARS PLP yeast – SARS-CoV PLP inhibition in yeast; AID 485353; Potency, µM (titrated, usually from 32.9 µM), for inactives: at the highest dose activity, positive = growth rescue, hits mostly activators; 0.19% of 330,000 active; S. cerevisiae expressing SARS-CoV PLpro, growth rescue; note: potency is the fitted concentration of half-maximal effect; 0% is about no effect; nearly all actives have a fitted effect of over 55% in size
Pf growth 96h – P. falciparum growth inhibition at 96 hours. P. falciparum luciferase reporter growth, 96 h. Potency, µM (titrated, usually from 28.7 µM), inactives show at the highest dose activity change, negative = inhibition, hits mostly inhibitors. 6.9% of 320,000 active. AID 504834; active = well fitted inhibition curve with a large enough effect; inconclusive = small, poorly fitted or top-dose-only effect, or another doubt; inactive = no such curve, though single readings can be large or run the other way; note: potency is the fitted concentration of half-maximal effect; % is set by controls: 0 for no effect and ±100 for the full control effect
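Compounds incubated with erythrocytes infected by luciferase-expressing P. falciparum (2% hematocrit, 0.05% parasitemia final) for 96 hours, 37 C in 5% CO2. Growth inhibition scored as decreased luciferase luminescence.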
An asterisk follows results filed as active; [ ] = remark or other dose. Rows were chosen to be rich in hits. Some 21% of all compounds tested hit in one or more screens of this group. Unless noted, calls come from the whole dose curve.

`CC1CN=C(Nc2cccc3ccccc23)S1` (stereo unspecified) gave NS1 inh -14%, Pf growth 48h 11%, Cycloheximide cs 19*, Shiga toxin inh 37, SARS PLP yeast 5% and Pf growth 96h 15%.
O=C(CSc1nnc(CCc2ccccc2)n1-c1ccc(Cl)cc1)c1ccccc1 was read as NS1 inh inconclusive, Pf growth 48h -2%, Cycloheximide cs -7, Shiga toxin inh -9, SARS PLP yeast 22% and Pf growth 96h inconclusive.
For CC1(C)Cc2c(cnn2-c2cccc(F)c2)C(NC(=O)c2csnn2)C1 (stereo unspecified) the results were NS1 inh -43%, Pf growth 48h 39%, Cycloheximide cs -1, Shiga toxin inh -6, SARS PLP yeast -1% and Pf growth 96h 6.6µM*.
`COc1ccc(C(c2nnnn2Cc2ccc(F)cc2)N2CCN(c3ccccc3)CC2)cc1` (stereo unspecified) gave NS1 inh -1%, Pf growth 48h 12µM*, Cycloheximide cs -6, Shiga toxin inh -7, SARS PLP yeast -8% and Pf growth 96h inconclusive.
Cc1c(C(C)C[C@H](C)O)oc(=O)c2c1Oc1c(C)c(C(C)C[C@H](C)O)oc(=O)c1C2 (stereo partly specified) was read as Pf growth 48h -23%, SARS PLP yeast 0% and Pf growth 96h 3%.
For CCc1ccc(NC(=O)C(=O)N/N=C(\C)CC(=O)Nc2ccccn2)cc1 the results were NS1 inh inconclusive, Pf growth 48h 77%, Cycloheximide cs 36*, Shiga toxin inh 48*, SARS PLP yeast 0% and Pf growth 96h inconclusive.
COC(=O)C1=C(c2ccccc2OCc2ccccc2)C[C@@H]2CC[C@H]1N2C(=O)NCc1cccc(C(F)(F)F)c1 was read as Pf growth 48h 10µM*, SARS PLP yeast -3% and Pf growth 96h inconclusive.
For COc1cccc(C(=O)Nc2ccccc2C(=O)N2CCCC2)c1 the results were NS1 inh -5%, Cycloheximide cs -3, Shiga toxin inh 3, SARS PLP yeast 11% and Pf growth 96h -25%.
Cc1cccc(C)c1NC(=O)COC(=O)c1c2c(nc3ccccc13)/C(=C\c1ccc3c(c1)OCO3)CCC2 was read as NS1 inh 0%, Pf growth 48h 8.3µM*, Cycloheximide cs 18*, Shiga toxin inh 44*, SARS PLP yeast -4% and Pf growth 96h inconclusive.
CC1(C(=O)NCC2CCCO2)Oc2cccnc2NC1=O (stereo unspecified) was read as NS1 inh 1%, Pf growth 48h 32%, Cycloheximide cs -3, Shiga toxin inh -11, SARS PLP yeast 0% and Pf growth 96h inconclusive.
For CSc1nsc(NC(=O)Cc2ccccc2)n1 the results were NS1 inh -54%, Pf growth 48h 72%, Cycloheximide cs 46*, Shiga toxin inh 86*, SARS PLP yeast -9% and Pf growth 96h 24%.
O=C(c1ccc(Br)cc1)N1CCCc2ccccc21 was read as NS1 inh -54%, Pf growth 48h 6%, Cycloheximide cs -3, Shiga toxin inh 20, SARS PLP yeast -5% and Pf growth 96h -22%.
Screening CC(=O)Nc1ccc(C(=O)NCC2CCCCC2)cc1 returned NS1 inh 1%, Pf growth 48h 12%, Cycloheximide cs 20*, Shiga toxin inh 16, SARS PLP yeast 2% and Pf growth 96h 46%.
Cc1ccccc1NC(=O)Cc1nc(-c2ccc3ccccc3c2)cs1 was read as NS1 inh 18%, Pf growth 48h 1%, Cycloheximide cs 6, Shiga toxin inh 7, SARS PLP yeast 5% and Pf growth 96h -19%.
`CCc1ccc(NC(=O)CSc2nnc(-c3cnccn3)n2C)cc1` gave NS1 inh 20%, Pf growth 48h 5%, Cycloheximide cs 9, Shiga toxin inh -4, SARS PLP yeast 2% and Pf growth 96h inconclusive.
`Cn1c(SCc2ccccc2F)nc2cccnc21` gave NS1 inh -32%, Pf growth 48h 84%, Cycloheximide cs 28*, Shiga toxin inh 117*, SARS PLP yeast 6% and Pf growth 96h 6%.
`COc1cc(C2C(C(=O)c3ccc(C)o3)=C(O)C(=O)N2CCN2CCOCC2)ccc1OCCC(C)C` (stereo unspecified) gave NS1 inh -13%, Pf growth 48h inconclusive, Cycloheximide cs 5, Shiga toxin inh 10, SARS PLP yeast -1% and Pf growth 96h inconclusive.
`CC(=O)Nc1ccc(-c2cc3ccccc3o2)cc1` gave NS1 inh -16%, Pf growth 48h 324%, Cycloheximide cs 43*, Shiga toxin inh 105* and SARS PLP yeast -5%.
Cc1cc(C)c(NC(=O)CNC(=O)COC(=O)Cc2ccccc2C)c(C)c1 was read as Pf growth 48h -13%, SARS PLP yeast 0% and Pf growth 96h -7%.
For CC(=O)c1ccc(N2CCN(C(=O)Nc3ccc(F)cc3)CC2)cc1 the results were Pf growth 48h -24%, Cycloheximide cs 21*, Shiga toxin inh 42, SARS PLP yeast -10% and Pf growth 96h -13%.
Screening COc1ccc(-c2n[nH]c(C)c2-c2cnn(-c3ccccc3)c2)c(O)c1 returned NS1 inh -26%, Pf growth 48h -16%, Cycloheximide cs -5, Shiga toxin inh 7, SARS PLP yeast -56% and Pf growth 96h inactive.
For CC(=O)c1cccc(NC(=O)Cn2cnc(S(=O)(=O)N3CCCCC3)c2)c1 the results were NS1 inh 3%, Pf growth 48h 1%, Cycloheximide cs -4, Shiga toxin inh -6, SARS PLP yeast 6% and Pf growth 96h 23%.
Screening CCOc1ccc2[nH]c(=O)c(CN(Cc3ccco3)C(CC)c3nnnn3Cc3ccccc3)cc2c1 (stereo unspecified) returned NS1 inh -1%, Pf growth 48h 5.9µM*, Cycloheximide cs 1, Shiga toxin inh 24, SARS PLP yeast 2% and Pf growth 96h inconclusive.
`CC(=O)Nc1nc2ccccc2n1CCOc1ccccc1` gave NS1 inh -11%, Pf growth 48h inconclusive, Cycloheximide cs 1, Shiga toxin inh 3, SARS PLP yeast 5% and Pf growth 96h 38%.
COc1ccc(CCn2c(-c3cc([N+](=O)[O-])cc([N+](=O)[O-])c3)nc3nc4ccccc4nc32)cc1OC was read as NS1 inh -6%, Pf growth 48h 13%, Cycloheximide cs -2, Shiga toxin inh -3, SARS PLP yeast 6% and Pf growth 96h 12%.
For CCOc1ccc2nc(N3CCC(C(=O)N4CCN(C5CCCCC5)CC4)CC3)sc2c1 the results were NS1 inh 11%, Pf growth 48h 22%, Cycloheximide cs 48*, Shiga toxin inh 64*, SARS PLP yeast -6% and Pf growth 96h 25%.
CN1CCCN(C(=O)c2cccc(Br)c2)CC1 was read as NS1 inh 22%, Pf growth 48h -8%, Cycloheximide cs 1, Shiga toxin inh -3, SARS PLP yeast 2% and Pf growth 96h inconclusive.
CCC[C@@H]1O[C@@H]2C[C@@H]3[C@H]4CCC5=CC(=O)C=C[C@@]5(C)[C@H]4[C@H](O)C[C@@]3(C)[C@@]2(C(=O)CO)O1 was read as Pf growth 48h 11µM* and Pf growth 96h 4.8µM*.
Screening C[C@H](NC(=O)c1ccccc1Cl)C(=O)OCC(=O)N1CC2(C)CC1CC(C)(C)C2 (stereo partly specified) returned NS1 inh -6%, Pf growth 48h 16%, Cycloheximide cs 12*, Shiga toxin inh 8, SARS PLP yeast 9% and Pf growth 96h 9%.

Bioassay records from PubChem BioAssay.
